Hit rate of the full screen: of about 69,000 compounds, about 8,600 (12%) showed an effect of 50% or more. The entries come from a sample that favours strong results as a whole.
tested on: Plasmodium berghei; assay: Screen against P. berghei liver stage (PbLuc), transformed with Luciferase, at 10uM; format: functional, HepG2; settings: tested at 10 uM

SMILES	INHIBITION [%]
Cc1cccc(N2CCCC2c2nc(C)ncc2CN(C)C)n1 (stereo not drawn)	-3.94
O=C(Cc1ccc2c(c1)OCCO2)NCc1ccc(-n2cncn2)nc1	19.2
CN(Cc1cc(Cl)ccc1Cl)Cc1ncnn1C	15.9
CCOCC1CN(C(=O)N(C)C)Cc2nnn(CC3CC3)c21 (stereo not drawn)	-3.51
Cc1cc(CN2CCC3(CC2)COC(COc2ccccn2)C3)no1 (stereo not drawn)	-19.8
CCN(CC1CCOC1)C(=O)Cn1nnn(-c2cccs2)c1=O (stereo not drawn)	12.8
CC(C)(C)C(=O)N1CCN(CCOc2cccc(C#N)c2)CC1	-18
O=C(C[S+]([O-])Cc1ccccc1F)N1CCc2sccc2C1 (stereo not drawn)	-13.9
CC1CN(C(=O)NCc2cnn(-c3ccc(F)cc3F)c2)CCO1 (stereo not drawn)	-2.55
CCCc1cc(CNC2CCN(c3cc(C(C)C)nc(C)n3)CC2)on1	61.3
Cc1ocnc1C(=O)N1CCN(CCOc2ccccc2)CC1	37.6
COc1cccc(S(=O)(=O)CCNC2CCc3ncnn3C2)c1 (stereo not drawn)	41.2
CC1(C(=O)N2CCOCC2)CN(Cc2ncc[nH]2)CCO1 (stereo not drawn)	27.8
CCN1CCC2(CCN(c3ncccn3)CC2)C1=O	-12.2
CCc1nc(N)sc1C(=O)N1CCCC(CCc2ccccc2C)C1 (stereo not drawn)	55.3
CCOc1ncccc1NC(=O)c1ccc(C)s1	23.2
O=C(NC1CCCC1)[C@@H]1CN(Cc2nccs2)C[C@H]2OCC[C@H]21	32.4
OC1(CNc2ccc(Br)cn2)CCC1	-28.6
O=c1c2cccc(Cl)c2ncn1C1CCNC1 (stereo not drawn)	56.3
Cc1ncc(-c2ccnc(NCCc3ccc(F)cc3)n2)c(=O)[nH]1	72.3
COCCN1CCC(CN(CC2CCCO2)C(=O)CCNC(C)=O)CC1 (stereo not drawn)	-14.9
Cc1ccc([C@]2(O)CC[C@H]3CN(Cc4cccc(F)c4F)C[C@H]32)nc1	15.9
COCCN1CCC2(CC1)CC(NC(=O)COC)c1ccccc1O2 (stereo not drawn)	-13.4

SMILES	INHIBITION [%]
Cc1ccccc1-n1cc(-c2ccnc(NC(CO)C(C)C)n2)cn1 (stereo not drawn)	95.7
Cn1cc(CN2C[C@@H](NC(=O)c3cscn3)[C@H]3OCCC[C@H]32)cn1	-4.88
Cc1ccsc1CNC(=O)Nc1ccn(CCN2CCOCC2)n1	64
CCc1noc(C(C)N2CCN(c3ncnc4sccc34)CC2)n1 (stereo not drawn)	61.7
N#Cc1cccc(N2CCC(CO)(CCOc3ccccc3)CC2)n1	17.4
CCCc1nc(C)c(C(=O)NCCn2nc3ccccn3c2=O)s1	52.8
CCn1cnnc1CNC(=O)N1CCN(c2ccc(OC)cc2)CC1	36.1
O=C1[C@@H]2CCN(Cc3ccoc3)C[C@@H]2OCCN1c1cccnc1	54.4
CCc1n[nH]c(C2CN(C(=O)c3ccnc(C4CC4)n3)CCO2)n1 (stereo not drawn)	31.3
Cc1noc(C)c1CN1CC[C@H]2OCC[C@@H](C(=O)NCC3CC3)[C@H]2C1	54.7
O=C(c1ccc(Cn2cc(Br)cn2)cc1)N1CCOCC1	37.7
O=C(c1ccc2c(c1)CCCC2)N1CCCC(n2cncn2)C1 (stereo not drawn)	19.6
CCc1noc(C2CCCCN2C(=O)c2ccc3c(c2)OCO3)n1 (stereo not drawn)	7.66
Cn1cc(C(=O)N2CCCC2c2[nH]ncc2C(N)=O)cn1 (stereo not drawn)	7.52
N#CCCN(CCN1CCOCC1)Cc1ccc(F)c(Br)c1	20.4
CCc1noc(C(C)N2CCc3c(ncn3C3CC3)C2)n1 (stereo not drawn)	-1.04
Cc1cc(C)n(-c2ccc3nnc(C)n3n2)n1	-14.9
CCN(C)c1ncnc2c1CCN(C(=O)c1cnccn1)CC2	-66
CCS(=O)(=O)NC[C@]12COC[C@H]1CN(Cc1ccccn1)C2	4.27
CS(=O)(=O)c1ccc(CN2CCCCC2c2ccc(F)cc2)cc1 (stereo not drawn)	32.8
COc1ccnc(N2CCC(OCCN3CCCCC3)C2)n1 (stereo not drawn)	42.4
Cc1cccc(-c2noc(CN3CC(n4cccn4)C3)n2)c1	14.1
COC(=O)c1ccoc1CN(C)CC(=O)N(C)C	22.8

SMILES	INHIBITION [%]
Cc1noc(C(C)N2CCN(Cc3noc(C4CC4)n3)CC2)n1 (stereo not drawn)	37.4
Cc1cccc(C(=O)N2CCN(S(C)(=O)=O)[C@@H](C)C2)c1C	40.3
CC(C)NC1CC2(CCNCC2)c2cc(F)ccc21 (stereo not drawn)	-33.1
O=C(Cn1nc(-c2ccc(F)cc2)oc1=O)NCC1CCCO1 (stereo not drawn)	-36.1
COc1ccc(-c2n[nH]c(C)c2CC(=O)N2CCOCC2)cc1	51.3
CCc1ccc(C(C)NC(=O)CCc2nc(-c3nnc[nH]3)no2)cc1 (stereo not drawn)	38.8
Cc1cc(-c2cnc(N3CCCC3)nc2-c2ccc(C)s2)on1	32.3
CC(C)c1noc(CCCC(=O)Nc2cccc(F)c2)n1	27
CC(=O)Nc1nc(C(=O)NCCOc2ccc(C)cc2)cs1	49.2
CC(C)c1ncc2c(n1)CN(Cc1nc3c(F)cccc3[nH]1)CC2	36.6
CCCn1ncc(CN2C[C@@H]3CCCN3C[C@@H]2CCSC)c1C	57.4
Cc1cnn(C2CN(CC(=O)NCC(C)C)C2)c1	16.9
O=C(c1ccco1)N1CCCC2(CN(Cc3ccc(F)cc3)CCO2)C1 (stereo not drawn)	-1.83
CC(C)c1nc2c(n1C)CCN(CC(=O)Nc1ccnn1C(C)C)C2	27.4
c1cncc(-c2nnn3c2COCC(CNC2CCOCC2)C3)c1 (stereo not drawn)	33.4
Cc1n[nH]c(-c2ccc(NC(=O)C(C)(C)N3CCN(C)CC3)cc2)n1	-25.6
c1coc(CN2CCO[C@@]3(CCC[C@@H]3COCc3nccs3)C2)c1	53.2
CSc1cccc(NC(=O)Nc2c(O)oc3ccccc3c2=O)c1	1.86
CSCC(=O)NC1CC(=O)N(CCc2ccccc2)C1 (stereo not drawn)	-17.6
O=C(CNC(=O)N1CCc2c([nH]c3ccc(Cl)cc23)C1)NC1CCCC1	-6.91
Cc1nccn1-c1cccc(C2CCCN(C3CCCC3)C2)n1 (stereo not drawn)	36.7
CCN(CC)C(=O)[C@@H]1C[C@@H](n2cc(-c3ccccn3)nn2)CN1	85.4
O=C(c1cccs1)N1CCC(n2nc(-c3ccco3)ccc2=O)CC1	50.6

SMILES	INHIBITION [%]
CC(O)CCn1ccc2[nH]c(=O)c(C#N)cc2c1=O (stereo not drawn)	-1.09
OC1(c2ccc(F)cc2)CCN(Cc2ccccc2N2CCCC2)CC1	43.4
Cn1ncc2c(=O)[nH]c(CN3CCc4ccccc4C3)nc21	40
CN(C)C(=O)c1cn2cc(-c3cccc(Cl)c3)n(CC3CC3)c(=O)c2n1	17.8
O=S(=O)(N1CCCC1)N1CCN(CC2CCCO2)CC1 (stereo not drawn)	33.4
Cn1c(NCC(O)c2ccc(F)c(F)c2)c(C#N)c(=O)n(C)c1=O (stereo not drawn)	-52.5
Cc1nccc(C(=O)N2CCOC(c3nc(C(C)C)n[nH]3)C2)n1 (stereo not drawn)	-65.3
Cc1cccnc1N1CCN(Cc2cc(O)c3cccc(F)c3n2)CC1	18.6
Cc1cnn(CCNCC(O)COc2ccc(Cl)cc2Cl)c1 (stereo not drawn)	66.7
Cn1cc(C[C@H]2[C@H](O)CCN2Cc2ccncc2)cn1	46.2
CS(=O)(=O)NCC1CCCN(C(=O)Nc2ccccc2Cl)C1 (stereo not drawn)	9.48
c1cnnc(N2CCCC2CNCc2cccs2)c1 (stereo not drawn)	19.5
CCc1nn(C)c(Cl)c1CN1CCN(c2nc(C(N)=O)cs2)CC1	24.1
Cc1nc2c(c(NC3CCN(Cc4ccccc4)CC3)n1)CCNCC2	-4.28
CC(=O)N1CC[C@H]2[C@H](C[C@@H](Cn3cncn3)N2c2nccs2)C1	85.4
CC(C)Nc1nc2c(c(N(C)C)n1)CCN(C(=O)c1cc[nH]n1)CC2	50.7
O=C(NC[C@H]1OC[C@@H]2CCN(Cc3ccco3)C[C@@H]21)c1ccsc1	23.5
O=C(c1cccc(-c2ccc(F)cc2)c1)N1CCCC(O)(CO)CC1 (stereo not drawn)	-122
O=C(O)[C@@H]1CCCN1c1nccc(Nc2ccccc2)n1	0.618
CN(CC(=O)Nc1ccncc1)C1CCCN(c2cccnn2)C1 (stereo not drawn)	4.52
CCn1cnnc1CNC(=O)Cc1ccc2c(c1)OCCO2	1.78
CCCN1CCCC2(CCN(Cc3noc(C4CCCC4)n3)C2)C1=O (stereo not drawn)	-15.8
Cc1ncc2c(n1)CCCC2NC(=O)c1ccccc1Cn1cncn1 (stereo not drawn)	64

SMILES	INHIBITION [%]
CCn1ncc2c1C(COC)N(C(=O)c1ccsc1)CC2 (stereo not drawn)	43.9
O=C(CCc1ccsc1)N1CCC(N2CCNC2=O)CC1	19.5
O=C(CN1C(=O)c2ccccc2CS1(=O)=O)c1ccccc1	74.2
CC(Cn1cc(Br)cn1)C(=O)Nc1ccc(Cl)cn1 (stereo not drawn)	56
Cc1ncsc1C(=O)OCCN1CCCc2ccccc21	41.3
COC(=O)c1cc(CN2CCC(c3noc(C)n3)CC2)c(C)s1	7.24
Cc1nccn1-c1ccc(NS(=O)(=O)c2cccnc2)cn1	6.94
COCc1cc(N(C)Cc2cnccn2)nc(C(C)(C)C)n1	62
O=C(C1CCOCC1)N1C[C@H]2CCC[C@@]2(COCc2ccccn2)C1	53
CC(C(=O)NC1CC1)N1CCN(Cc2ccn(C)c(=O)c2)CC1 (stereo not drawn)	7.42
COc1ccccc1CN1CC(OC)CN(C(=O)CC(C)C)CC1=O (stereo not drawn)	4.82
CN1C(=O)CC(C(=O)O)C12CCN(Cc1ccc(Cl)c(Cl)c1)CC2 (stereo not drawn)	5.46
CS(=O)(=O)c1cc(Cl)cnc1C1CCCN(C(=O)C2CCOCC2)C1 (stereo not drawn)	30.65
Cc1nc(CCCNC(=O)c2c(F)cc(F)cc2F)n[nH]1	33.7
Cc1ccc(CN2CCC3(CC2)C(=O)N(C)c2ccccc23)s1	31.8
OCCn1cc(CN2CCN(CCOc3cccc(F)c3)CC2)cn1	33.95
Cc1cccc(CN2C[C@@H]3OCCN(c4ccnc(N(C)C)n4)[C@@H]3C2)c1	77.5
CC(C)(C(=O)N1CCCC(OCc2cccnc2)C1)n1cccc1 (stereo not drawn)	23.1
Cc1nc(C2CCCN2C(=O)CCCn2cccn2)no1 (stereo not drawn)	-25.9
COCCNC(=O)[C@@H]1CN(c2ncccn2)C[C@H]2OCC[C@H]21	43.9
CC(NC(=O)NCCc1ccc(Cl)s1)c1ccccn1 (stereo not drawn)	-12.1

From ChEMBL document CHEMBL4513216, “Probing the Open Global Health Chemical Diversity Library for Multistage-Active Starting Points for Next-Generation Antimalarials” (ACS Infect Dis, 2020)
